Experimental findings from PubChem BioAssay (NCI) are described below.

Each structure is given as a SMILES string. The panel holds about 83,000 compounds, 20% with a hit somewhere; the sample as a whole holds those more often.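 Single-dose data. Exposure time 48 hours. Values below 10 considered active.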 Unmarked numbers belong to inactive results. Calls of active or inactive are those of the source.

What all share (assay): NCI-60 one-dose screen, 48 h (100 = growth as untreated, 0 = no growth, -100 = all killed)
Details in all cases: 10 µM unless noted

In test [1] the test system is SR leukemia.
The test system of test [2] is RPMI-8226 leukemia.
In test [3] the test system is OVCAR-8 ovarian.
Test [4] has as its system OVCAR-5 ovarian.
Test [5] deals with OVCAR-4 ovarian.
Test [6] has as its system SK-OV-3 ovarian.
Test [7] deals with IGROV1 ovarian.
The subject of test [8] is OVCAR-3 ovarian.
Test [9] concerns HS 578T breast.
Test [10] concerns NCI/ADR-RES ovarian.

In the case of `CN(C)CCCNC(=O)c1cncnc1Nc1ccc(OCc2cccc(F)c2)c(Cl)c1`, the growth in test [1] was -48.5% (active); in test [2] it was -14.6% (active); in test [3], 1.06% (active); in test [4], 36.1%; in [5], 25.7%; in [6], -24% (active). Further, the growth in [7] was 1.4% (active); in [8] it was 6.33% (active); in test [9] it was -30% (active); in test [10], 43.3%.
With `C/C=C(\C)C(=O)N[C@H]1C(O)C[C@]2(C)C3CC[C@@]4(C)C(CC[C@@H]4C(C)N(C)C)C3CCC2C1O` (stereo not given in full), the growth in test [1] was -30.4% (active); in test [2] it was -12.3% (active); in test [3], 84.2%; in test [4], 95%; in test [5], 24.2%; in test [6], 87.7%. Besides, the growth was 66% in test [7], 33.5% in [8], 71.5% in [9] and 81.3% in test [10].
Turning to `CCCCNC(=O)Oc1ccc(/C(=C(/C)Cc2ccc(OC)cc2)c2ccc(OCCN3CCCCC3)cc2)cc1`, the growth in [1] is -40.5% (active); in [2] it was 32.3%; in test [3] it was 84.7%; in [4] it was 84.5%; in test [5], 69.3%; in [6] it was 95.5%. Further, the growth in test [7] was 84.5%; in test [8] it was 77.1%; in test [9], 72.9%; in test [10], 81.9%.
Turning to `Cc1ccc(C=C2C(=O)NC(=O)NC2=O)cc1`, the growth in [1] was 96.9%; in test [2], 103%; in test [3], 100%; in test [4], 107%; in [5], 110%; in [6], 105%. Besides, the growth was 104% in test [7], 105% in test [8], 105% in test [9] and 102% in test [10].
As to `Cc1c2ccncc2c(C)c2c1c1cc(CO)ccc1n2C`, the growth in test [1] is -4.24% (active); in test [2], -17.1% (active); in [3], 6.79% (active); in [4], -15.8% (active); in [5] it was -3.73% (active); in [6], -2.65% (active). Moreover, the growth is -8.24% (active) in test [7], -24.2% (active) in test [8], 24.3% in test [9] and 4.56% (active) in [10].
Turning to `N#Cc1c(-c2ccccc2)nc(SCC(O)CN2CCOCC2)nc1N1CCOCC1` (stereo not given), the growth in test [1] was 85.1%; in [2], 105%; in [3], 33.4%; in test [4], 61.2%; in [5], 68.6%; in [6], 41.1%. For the same molecule, the growth in test [7] was -29.5% (active); in test [8], 35.4%; in [9], 6.19% (active); in test [10], 72.7%.
With `COc1cc(OC)cc(-c2ccc(-c3ccc(C(=N)N)o3)o2)c1`, the growth is -17.3% (active) in test [1]; 20.6% in test [2]; 64.3% in test [3]; 83.5% in [4]; 85.5% in test [5]; 88.2% in test [6]. Besides, the growth in test [7] is 58.1%; in test [8], 25.7%; in test [9], 78%; in test [10], 68.9%.
For `O=C(C1=Cc2cc3ccccc3n2Cc2cnnn21)c1ccc(O)cc1`, the growth in test [1] was 35.1%; in [2], 63.8%; in [3] it was 64.8%; in test [4] it was 91.2%; in [5], 81.3%; in [6], 74.5%. For the same molecule, the growth in test [7] was 41.1%; in test [8] it was 20.6%; in test [9], 49.4%; in [10] it was 37.2%.
For `COc1ccc(Cn2cc(C(=O)N=Nc3c(O)[nH]c4c(C)cccc34)nn2)cc1`, the growth in test [1] was 76.6%; in test [2], 90%; in test [3], 67.6%; in test [4] it was 93.6%; in [5] it was -28.2% (active); in test [6], 110%. The growth in [7] was 84.8%; in test [8] it was 46.7%; in test [9], 84.1%; in [10], 71.2%.
On to `COc1ccc(C(=O)Cn2c(C(=O)c3ccc(Cl)cc3)nc3ccccc32)cc1`, for which the growth in test [1] was 26.9%; in [2] it was 13%; in test [3], 69.9%; in test [4], 90.4%; in test [5] it was 62.4%; in test [6], 98.8%. The growth in test [7] was 39.7%; in test [8], 52%; in test [9], 47.2%; in [10], 35.9%.
On to `COc1ccc(-c2n[nH]c(=O)c3nc(NC(=S)Nc4ccc(Oc5ccccc5)cc4)sc23)cc1`, for which the growth in [1] was 81.6%; in test [2], 82.8%; in test [3] it was 86.5%; in test [4] it was 104%; in test [5], 95%; in test [6], 94.9%. Further, the growth in test [7] is 104%; in test [8], 105%; in test [9], 97.7%; in test [10], 108%.
With `Cc1c2cccnc2c(C)c2c1c1cc(CO)ccc1n2C`, the growth in test [1] is 14.3%; in [2] it was 23.1%; in test [3], 28.6%; in test [4], 2.92% (active); in test [5], 33.3%; in [6], 43.1%. In addition, the growth in test [7] is 4.27% (active); in [8] it was 25.2%; in [9], 47.6%; in test [10], 24.2%.
Consider `COc1ccc(C(=S)N2CCN(c3ccc(Cl)cc3)CC2)cc1`, for which the growth in test [1] was 90.5%; in [2], 94%; in test [3] it was 98.2%; in [4], 93.8%; in test [5], 102%; in test [6] it was 98.5%. The growth in test [7] is 109%; in test [8], 114%; in test [9], 105%; in test [10], 97.6%.
